Results from PubChem BioAssay AID1159506 (National Center for Advancing Translational Sciences (NCATS), 2015).
In all, about 59,000 sequences were measured (the read-out: median about -0.00055, lowest 2% from about -2 on). This is one part of a sample in which the lowest values are shown more often than they occur.

Assay: Identification of proteins required for the processing of the EWS-FLI1 nascent transcript;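 also: robust z of luciferase light less the median z of siRNAs with the same seed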
Details: TC32 Ewing sarcoma NR0B1-luc vs CMV-luc (EWS-FLI1 target promoter against control promoter), 48 h; screened at 20 nM (by protocol)
Procedure, shortened: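 Three siRNAs per gene, each in a separate well at 20 nM, were transfected into TC32 cells bearing either reporter construct. Luminescence was measured two days on, and per-gene comparison relied on seed-corrected Z values.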

Sequence	seed-corrected z-score
UAAGUUGCACUUUCCAUUC against ZNF266	-3.46
UGUCGUCAAAGUAUAAUCG against ETV5	-2.12
UUAUAUAUCUCCUGGAGCG against AGPAT3	-0.537
AAUCUUUGGAGUACGCUGG against B2M	-0.0765
UAGGAGAUAAAGAUAACUA against OR5B2	-12.5
UUGAUGUACAGAUACCAGG against BTBD18	-2.42
UCUCUUUAUGCAGCUGACA against LTF	-2.1
UCACGUACAAGAGCACUCG against GRHL2	0.132
UUGUAUUCAUCCUUGAAGC against CCDC89	-2.42
AUCGCUCCCAUAGUUCACC against KRT20	-0.0454
AUACAUGUCAGCUGAGUAG against POU2AF1	-0.413
AUCCCGACAAUCACCUUCC against DPAGT1	-0.101
UUCUUUCUCACGGUCACUC against LOC728445	-0.746
UUUGUAAGCUCUGUCAUCC against FAM13B	-0.0737
UGUGGUAUUUAGUUGUUCG against PRMT2	-0.735
UUCGAUAGAAUUUGAAAGC against SUGP2	-2.02
UAGCCUAUGGUACAAGUUC against ERVFRD-1	0.353
UCUGGAAUAACGGUGCAGC against C15orf62	-1.54
UAAAUCUGCUCUCCUUUCC against LY86	0.785
ACAUAGGUUGGGUCGAUCC against XYLT2	-1.65
AUCAGUACUAAAAUAUCGG against ATG2B	0.25
UACAAGCCCAGUUGAGAUC against DSTNP4	-0.547
UUUGGUAAACUUCUGACUC against AFP	0.408

Sequence	seed-corrected z-score
AACUGGUUAUGGUAGUUGC against RMI2	-2.9
UACAGCUAAACUGUACAGC against ORC6	-2.09
UUUGCUAUCUUGCUGAUGC against LINC00615	0.184
UCGGUGUUCACGUAGCCCU against SYNGR3	-0.68
UCAGGGUAUUUGGUGAGGG against KCTD1	-0.632
UGAUCUCCAAUCACAUGCC against ARFGEF2	-0.117
UGUUAUUGAAGAUGUCAGC against SLF2	-2.1
UCUUGGAACAGGAUCUUCU against TAOK2	-0.173
UUGGGUUGGAAGUCCACUG against SF3A1	-2.15
UGUGGUUCCAAGGCACGUC against CCER2	-2.12
UUCGAUAGUCUGUUUCUGC against SLK	-2.56
UCGGGUGUUUUGGUCUUGC against LMOD1	-2.52
UAUGCUUUUAGACGAUUGG against ASB14	-0.444
UCCUGAUCUAUCCAUAGGC against IFITM3	-0.0222
UCUGGUUCUUUGUAAAGGC against S100A11P1	-2.25
UCUGUCUAAAUAACUUAUU against NAT8L	-0.913
AAAAGUAUCAGCAGAAGUC against GPR156	-0.243
UUCAAUGCAUACAUAGAGC against ZNF585A	0.552
UGUCUUUCAAACGUAGGCC against ZNF792	-3.5
AAAGCGACACUUAUCACCC against WRB	0.538
AAUAGCUGCAUAACUGUCU against CLTA	-3.36
UGUAUUGCAAGGUUAUAAC against ZNF836	0.433
UCUGUGGAUACUGAUAUUC against NRG1	1.7

Sequence	seed-corrected z-score
UCUGGUUCAGCAUGAGCUG against SYT8	-2.2
UACCCGGAAAAGUAAAUCC against ROBO2	0.288
UAUAUAUCGCCCAUCUCUC against OARD1	-0.737
UAAUGCUUGAGGCACUUGG against CALHM2	0.134
AUAGAAUCGAUGGAAGUCC against CAMK2A	0.247
UGAGUUGAACACGUAGCCC against ALPI	0.286
UUCCAUAUAGCAGUGCACU against NDUFAF1	1.09
UUACAUUCUGAGCCCAUCC against HTR7	-0.311
UAUGUGCUGGUGAUCCUUC against DEAF1	0.839
UCCAUUGCAAUUGUGCCCA against MAGEA4	-0.0267
UUCCGACUCGCUGAAGUGC against RPS6KA4	0.407
UACGUAGAUUUGGAAUUCC against ACO1	0.682
UUUGCAGCUAGUGAUGCGC against ABHD8	-0.567
AAUCCUCUUAUGAAUAACG against ZNF331	-0.158
UCCUUUGAUAGCCUCUUCG against ELAVL3	-0.214
UCUGGUUCUUGUGCUCUUC against INO80B	-2.05
AAGCUUUUCGUAGUCCUCA against NMRAL1	0.164
UCUCUUUGUGGUGUACUUG against FGF13	-12.9
AACCGUUUCAUAAACUCCC against MCMBP	0.188
UAAACAAUACGUCAGUGCC against OR51T1	-0.809
UGAUGAAGUAGGUCACGGC against SLC29A4	0.41
UGCGCGAUGAUGAGUACCG against ABCB9	0.705
UCACUAAUAGGAUCUUCGC against RAB3GAP1	0.413

Sequence	seed-corrected z-score
UUGGUUGUCAUGAUCAGUG against PAPD7	0.333
UUCAUGGUAGGAAAGGUCU against DXO	1.33
UGUAGUGACAUCUCCGCCU against MCFD2P1	0.515
AAUCUAUAACUCUUUGACC against MKKS	-0.508
UGAGUUCCAGGUCUUAUGC against DEFB110	-0.42
AGAGGUCUGAGCACAGUUC against HSPA6	-1.34
UUUAGGUAAAUGAACUCUC against ANGPTL2	0.169
UUGACUGUCACUGAGGUAG against SDK2	-0.0428
UAGUGUACUCUAGAGCCCG against PLEKHG4	0.519
UGAUAUAGCCUCCAUAUGC against INVS	-0.175
GAGCCGAACACCACUAUGG against SYNGR1	-0.617
UCCAAGUUCACGAAGAUUU against MMD	0.344
UCACGUUUAUUCUGAAUCC against NDC1	-1.1
UUGAGUUUGUCACAGUUUC against SH3BP2	0.349
UCUGCUUUGCAAAUAGCCG against SRD5A1	-3.07
GAAGCUAUCCCAGCUCUCA against RPL21P131	0.152
UCCUGAACAGGCUUAUCCC against AXIN1	0.946
UCAUCAUCUAAUAAAGUCC against MRO	-3.11
AAGGAAAUUAGGAUAAUAG against FAM217B	0.732
ACUUUUUACCUCCUCAUUC against OR4E2	1.72
UUACGGUACUUGGUCUCGC against NRAP	-1.11
AAGACUUUCAGACAUUUGU against ZNF181	-0.276
UUUCCAUAGACUUUCCCAC against KLF9	-0.352

Sequence	seed-corrected z-score
UUUUGUAUGUAGACAUUGG against DEFB135	-0.8
UGACUGUAAACAGAGGCGG against SSR4	-0.396
UAUCGUAAAAUCACAUGAG against AMFR	0.503
UUCAGACUUGUUUUCACCC against POU1F1	-0.00706
UUUUAGAAAGUUCAUGUCC against CD69	0.737
UCAGGCUCAACCACCAGCA against ESRRA	-1.16
AAACUUUGGAUGUUUUUGG against PPBP	0.549
AAAUAAAACGUACAAAUAC against SCRT1	0.713
UAUUGUGAUAUAGGCACCG against WDR26	-1.57
UAAUGUACUUGAUCGCAGC against ASCL3	-1.12
UUUCUUAACUGAGUUCCUC against BMF	-0.0574
UUAUAAUCUACAUGCUUUC against MRPS18C	0.39
AUGCGAACCUCAUAGGUGG against SNX12	-0.364
AAAGAAGUAGAGGUAGGAC against OR6T1	0.724
UUUUCCACAACCGUAGUCA against GOLGA8G	0.524
AUUCAUAGAAGUAUUCUGC against WIF1	-0.598
UUUCUCUGAAGUUAAGUCC against G0S2	-0.192
UCUGUGAAAAUCUUCCACG against ZNF174	0.076
UAAACUGAAACGGAAAUGC against PTCHD3P1	-0.411
UCCGAGAUGAGGUAUUAGG against PPIP5K2	0.207
UUGGUUGGAACUACUUACG against STARD9	-3.22
UACACUCCUCUGAAGUUUG against ZNF396	-0.508
UCUUCAGCCGCAUCGAUCU against TNNI2	0.556

Sequence	seed-corrected z-score
AAGCCGAAAAUUGAUCUGC against GLDC	0.214
UAUUAGGAGAUAUGAAGUG against PSMB7	0.622
UCAUAGUUGAGCAAGGUGG against AOC3	-0.116
UUGGGUCAAUCCAUUUCUC against C10orf55	0.749
AAAGGUCAAUUCUUGAUGG against OR2L8	1.81
ACAAUUUUAGCUGUAACCC against OC90	0.989
AAAGAUUAAGGUACCAUAG against OR5J2	0.72
UUGGUGAAUAAAUAUCAUC against ZBTB25	0.411
AAACUGACCAUUCACUACC against DCAF12	-10.7
UUAGCAUCCACGAUACCAC against CFAP47	0.706
UUCGAUAGAGAACAAGUCG against FBXL4	-1.24
UUACCUAUCCCUGAGACAC against MICAL2	0.383
UAUCUUCUCACUAACACUC against PEX12	0.599
UAUUCGUUAUCAAAUUGUG against TMOD3	0.393
AAACUAGUAACUCCUCGUC against PRDM8	-2.41
AAAUGUACUCGAUCCCAUG against CPA5	-2.65
UGUGUCCCUCCCAAUCUCC against GGT2	0.0675
ACAUGAUCCAUCCAAAUGC against CD163	-0.0516
